PAFAH1B2 FP inh: PAFAH1B2 (human) inhibition | P68402 | 340,000 compounds, 1.2% hits | inhibition, % at 3.39 µM | AID 492953 | recombinant PAFAH1B2, FP-rhodamine activity probe, fluorescence polarization;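 active = inhibition above the mean of all tested compounds plus 3 SD, cut at about 24% in these data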;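 also: 0% = enzyme with DMSO and 100% = wells lacking PAFAH1B2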
PAFAH2 inh: inhibitors of human PAFAH2; Q99487; recombinant PAFAH2, FP-rhodamine activity probe, fluorescence polarization; inhibition, % at 3.39 µM; 340,000 compounds, 0.99% hits; AID 492956;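 active = inhibition above the mean over all tested compounds plus 3 SD, cut at about 30% in these data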;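 also: inhibitors block probe labeling of enzyme so polarization drops; 0% = enzyme with DMSO and 100% = wells lacking PAFAH2 protein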
Fam108B inh: blocks mouse Fam108B hydrolase in RBBP9 counter-screen; recombinant Fam108B, FP-Rh probe fluorescence polarization; inhibition, % at 9.51 µM; 300,000 compounds, 0.33% hits;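 active = inhibition above the screen mean inhibition plus 3 SD, computed separately per campaign, cut at about 18% in these data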;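 also: inhibitors lower polarization as less probe binds the enzyme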
pPAFAH inh: pPAFAH (human) enzyme inhibition; Q13093; 330,000 compounds, 1.5% hits; inhibition, % at 3.39 µM; recombinant pPAFAH, FP-rhodamine probe fluorescence polarization;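 active = inhibition above the mean inhibition across the screen plus 3 SD, cut at about 25% in these data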;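 also: inhibitors block binding of the rhodamine activity-based probe so polarization drops; 0% = enzyme with DMSO and 100% = wells lacking pPAFAH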
PME-1 primary: PME-1 (human) inhibition; Q9Y570; recombinant PME-1, FP-Rh probe fluorescence polarization; inhibition, % at 5.9 µM; 320,000 compounds, 0.53% hits; AID 2130;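 active = inhibition above the campaign mean of all compounds plus 3 SD, cut at about 26% in these data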;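 also: competitive labeling of PME-1 active site by serine hydrolase directed probe; 0% = PME-1 with DMSO and 100% = wells lacking PME-1 enzyme; inhibitors block probe labeling so polarization falls and inhibition rises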
Target sequence (Q9Y570 whole entry, looked up): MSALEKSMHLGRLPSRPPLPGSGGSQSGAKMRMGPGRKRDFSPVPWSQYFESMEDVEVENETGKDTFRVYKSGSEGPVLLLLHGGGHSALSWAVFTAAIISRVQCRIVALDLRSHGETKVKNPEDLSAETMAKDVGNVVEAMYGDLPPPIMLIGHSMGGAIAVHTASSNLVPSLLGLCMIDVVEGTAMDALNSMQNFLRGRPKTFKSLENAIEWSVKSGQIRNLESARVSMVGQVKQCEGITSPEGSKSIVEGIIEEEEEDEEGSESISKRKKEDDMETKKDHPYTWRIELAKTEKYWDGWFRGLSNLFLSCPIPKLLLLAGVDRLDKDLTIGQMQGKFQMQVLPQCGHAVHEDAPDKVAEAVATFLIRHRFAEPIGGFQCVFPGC
PAFAH1B3 inh: blocks human PAF acetylhydrolase 1B catalytic subunit 3 | 340,000 compounds, 0.28% hits | recombinant PAFAH1B3, FP-rhodamine probe, fluorescence polarization | inhibition, % at 3.39 µM;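 active = inhibition above the screen-wide average of all tested compounds plus 3 SD, cut at about 25% in these data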;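 also: 0% = enzyme with DMSO only and 100% = wells lacking PAFAH1B3 protein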
Target sequence (Q15102 whole entry, looked up): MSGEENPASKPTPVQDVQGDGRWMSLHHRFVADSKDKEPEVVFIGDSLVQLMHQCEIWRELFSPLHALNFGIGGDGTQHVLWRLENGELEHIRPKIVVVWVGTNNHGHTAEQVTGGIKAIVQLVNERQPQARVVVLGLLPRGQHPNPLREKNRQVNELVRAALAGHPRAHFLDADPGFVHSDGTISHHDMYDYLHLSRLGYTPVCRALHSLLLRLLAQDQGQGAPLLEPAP
The depositor's hits bear a star; nt = no result given. Most compounds without a hit are left out; they make up all but 2.9% or so of the library.

SMILES	PAFAH1B2 FP inh	PAFAH2 inh	Fam108B inh	pPAFAH inh	PME-1 primary	PAFAH1B3 inh
Cc1cccc(N2CCN(C(=O)c3c(-c4ccccc4Cl)noc3C)CC2)c1C	2	2	2	2	1	5
Cc1ccc(C(=O)OCC(=O)c2ccc(CC(=O)N3CCOCC3)s2)c(C)c1	-1	7	nt	nt	nt	5
O=C(COC(=O)/C=C/c1cccc(Cl)c1)Nc1ccc(N2CCOCC2)cc1	7	3	nt	6	nt	14
Cc1nnc(SCc2ccccc2)[nH]c1=O	-1	5	-3	34*	-1	2
COc1ccc(-c2cc(-c3ccco3)[nH]c(=O)c2C#N)cc1	6	19	5	30*	7	5
O=C(O)c1cc(NN=Nc2ccc(Br)cc2)cc([N+](=O)[O-])c1	7	17	2	10	40*	5
COc1cc(/C=C2\CCCc3c2nc2ccccc2c3C(=O)O)cc([N+](=O)[O-])c1O	1	25	9	32*	-5	16
Cc1cccc(-n2nc3c(c2NC(=O)c2ccco2)CS(=O)C3)c1C (stereo not given)	2	10	-6	-1	2	11
Cc1ccc(S(=O)(=O)N2CCC(=O)N(C(COC(=O)Nc3ccccc3)Cc3ccccc3)CC2)cc1 (stereo not given)	35*	4	0	7	-7	6
O=C(COc1cc(O)c2c(=O)cc(-c3ccccc3)oc2c1)c1cccc([N+](=O)[O-])c1	25*	-7	4	1	-1	3
COc1ccccc1C1CCN(C(=O)c2ccco2)CC1	-2	5	0	3	-2	10
NC(=O)c1ccc(NC(=O)COC(=O)/C=C/c2cccs2)cc1	1	17	0	-1	3	6
N/C(=N\OC(=O)CCC1CCCC1)c1ccc(Cl)cc1	25*	10	3	-2	1	-7
COC(=O)c1c(C)[nH]c(C(=O)OCC(=O)c2ccc(C)s2)c1C	-4	3	nt	0	nt	7
Cc1ccccc1NC(=O)NCCc1ccc(Cl)cc1	29*	7	-3	2	4	4
Cc1nc2ccccc2nc(=O)c1NNc1ccccc1	4	-1	nt	nt	nt	11
N/C(=N\OC(=O)C12CC3CC(CC(C3)C1)C2)c1ccccn1	24*	20	0	-1	-1	7
O=C(Nc1ccc(N2CCCC2)cc1)c1ccc2ccccc2c1	3	-1	12	34*	3	4
Cc1ccc(S(=O)(=O)Nc2ccccc2C(=O)OC(C)C(=O)Nc2ccc3ccccc3c2)cc1[N+](=O)[O-] (stereo not given)	-6	13	-11	13	-13	-13
CC(=O)N1CCN(S(=O)(=O)c2cccc(C(=O)NNC(=O)COc3ccc(F)cc3)c2)CC1	4	-2	nt	4	3	7
Cc1ccc(CN=C2NC(=O)C(CC(=O)NCCc3ccccc3)S2)cc1 (stereo not given)	42*	0	4	11	4	-1
CC(C)(C)OC(=O)C[C@@H]1C/C=C\C[C@H](CC(=O)N(CCO)Cc2ccccc2)C(=O)NC[C@@H](c2ccccc2)OC1=O	6	-11	nt	0	nt	-6
CSc1ccc(CN2CCN(CC=C(C)C)C(CCO)C2)cc1 (stereo not given)	-1	-5	1	25*	1	10
Clc1ccc(SCc2cc(-c3ccccc3)no2)cc1	42*	1	4	-1	-3	4
O=C(NNC(=O)c1ccc(NC(=O)c2ccccc2)cc1)c1ccc(F)cc1	3	-2	0	-2	-7	5
SMILES	PAFAH1B2 FP inh	PAFAH2 inh	Fam108B inh	pPAFAH inh	PME-1 primary	PAFAH1B3 inh
Fc1ccc(/C=N/N2CCN(Cc3ccccc3)CC2)cc1	5	0	-1	4	-1	7
COc1cc2c(cc1OC)CN(C(=O)c1ccc3[nH]c(C)c(C)c3c1)CC2	-1	8	-2	10	38*	8
CC(NCc1ccc(OCc2ccc(Cl)cc2)cc1)C(O)c1ccccc1 (stereo not given)	64*	-2	3	5	-8	7
Brc1ccc(N=NNc2ccccc2)cc1	-1	-4	3	3	33*	7
Cc1ccc(S(=O)(=O)N2CCC(=O)N(C(CO)Cc3ccccc3)CC2)cc1 (stereo not given)	24*	1	1	0	-2	4
O=S(=O)(c1ccc2ccccc2c1)N1CCOCC1	4	0	0	2	3	4
Cc1ccc(S(=O)(=O)N2CCOCC2)cc1C(=O)NCCc1ccc(Cl)cc1	30*	0	nt	1	nt	7
Cc1ccc(S(=O)(=O)N2CCC(=O)N(CCOCc3ccc(C(F)(F)F)cc3)CC2)cc1	16	8	2	30*	4	7
CCOC(=O)c1ccccc1NC(=O)COC(=O)c1ccc(C)c(S(=O)(=O)N2CCOCC2)c1	-4	17	-5	4	2	4
COc1ccc(NS(=O)(=O)c2ccc(OC)c(NC(=O)CCC3CCCCC3)c2)cc1	10	-6	-15	29*	10	4
CCc1ccc(-c2nc(CSCC(=O)N3CCN(c4ccccn4)CC3)c(C)o2)cc1	44*	-1	0	8	7	3
COc1ccccc1C(=O)OCC(=O)Nc1ccc(OC(F)F)cc1	-2	48*	-2	28*	5	-6
Cc1cc(C)c(S(=O)(=O)/N=C2/C=C(SCC(=O)O)C(=O)c3ccccc32)cc1C	22	30*	nt	nt	nt	37*
COC(=O)Nc1ccc(S(=O)(=O)N2CCC(C)CC2)cc1	25*	9	1	-6	1	-5
CCOc1ccc(-n2c(=S)sc3c(=O)n(-c4ccc(F)cc4)c(SCC(=O)O)nc32)cc1	3	-6	-1	9	13	8
CC1(C)CCC(=O)N2CC[C@H]3c4cc5ccccc5nc4C[C@@H]1[C@H]32	4	-3	nt	nt	nt	6
COC(=O)c1cc(Cl)c(NC(=O)/C=C/c2ccc(Cl)cc2Cl)cc1OC	-2	-3	-9	-2	-9	-9
Cc1ccc(N2C(=O)C3CCC(C)(C2=O)C3(C)C)cc1 (stereo not given)	-2	8	-1	-1	-2	0
Cn1c(N)c(C(=O)CSc2nc3ccccc3[nH]2)c(=O)n(C)c1=O	5	8	2	-4	1	2
CC12CCC(C(S(=O)(=O)Nc3ccccc3)C1=O)C2(C)C (stereo not given)	6	1	nt	nt	nt	6
CCc1ccc2c(c1)C1(NN=C(c3ccc(C)cc3)S1)C(=O)N2 (stereo not given)	3	-3	13	2	20	0
O=C(OCCOc1ccc(Br)cc1)c1ccc(Cl)nc1	26*	2	2	1	-1	9
O=C(COC(=O)/C=C/c1ccccc1Cl)NCC1CCCO1 (stereo not given)	4	27	nt	21	nt	3

Screening data as filed in PubChem.
